The record followed here is paper PMC7862700, “An all-to-all approach to the identification of sequence-specific readers for epigenetic DNA modifications on cytosine”.

Holding throughout (test): DAPPL (digital affinity profiling via proximity ligation, sequencing); 10 mM Tris-HCl pH 7.5, 50 mM NaCl, 1 mM DTT, 4% glycerol, room temperature, 30 min; GST-TFs on glutathione beads, 16-mer random dsDNA library, 0.1% formaldehyde crosslink after washing; high values mean tight binding
Details in all cases: protein: recombinant; tags: N-terminal GST; dsDNA, one strand shown

In test [1] the target is T1, GABPA (Homo sapiens, UniProt Q06546 1-454).
T1 sequence: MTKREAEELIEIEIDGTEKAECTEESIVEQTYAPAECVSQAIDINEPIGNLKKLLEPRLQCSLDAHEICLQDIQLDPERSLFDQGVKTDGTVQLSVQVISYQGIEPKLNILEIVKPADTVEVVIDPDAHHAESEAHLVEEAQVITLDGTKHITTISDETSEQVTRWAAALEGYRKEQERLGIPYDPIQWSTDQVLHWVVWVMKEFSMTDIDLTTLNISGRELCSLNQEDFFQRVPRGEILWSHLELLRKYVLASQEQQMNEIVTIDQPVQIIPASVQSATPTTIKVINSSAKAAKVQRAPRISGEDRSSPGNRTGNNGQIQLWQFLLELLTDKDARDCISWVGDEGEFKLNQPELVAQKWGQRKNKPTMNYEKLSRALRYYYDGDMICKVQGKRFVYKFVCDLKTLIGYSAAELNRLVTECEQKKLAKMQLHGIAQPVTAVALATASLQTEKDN
The procedure, abridged:
(§1)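 Each value of binding signal is a hexamer's read frequency for a factor divided by the same hexamer's frequency in the tag-only sample. Barcoded, bead-captured GST fusions of human transcription factors made in yeast were pooled with that sample and incubated with 200 nmole of a random double-stranded 16-mer DNA library in Tris/NaCl/DTT/glycerol buffer at room temperature for 30 min. Washing, 0.1% formaldehyde crosslinking, proximity ligation, PCR and Illumina NextSeq500 sequencing followed.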

Test [2] deals with ELF1 (Homo sapiens, UniProt P32519 1-619). The procedure, abridged: as §1
For test [3], the target named is T2, EHF (Homo sapiens, UniProt Q9NZC4 1-300).
T2 sequence: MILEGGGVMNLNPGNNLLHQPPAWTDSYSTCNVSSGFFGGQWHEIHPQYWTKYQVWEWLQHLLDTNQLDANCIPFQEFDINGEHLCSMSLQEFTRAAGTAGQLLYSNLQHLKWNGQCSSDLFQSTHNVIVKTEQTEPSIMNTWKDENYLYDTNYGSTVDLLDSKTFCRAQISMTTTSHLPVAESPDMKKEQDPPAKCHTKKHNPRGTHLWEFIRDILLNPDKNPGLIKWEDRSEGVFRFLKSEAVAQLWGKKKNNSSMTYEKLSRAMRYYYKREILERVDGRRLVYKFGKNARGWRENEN
An outline of the steps: as §1

Test [4] addresses ETV5 (Homo sapiens, UniProt P41161 1-510). The procedure, abridged: as §1
In test [5] the target is T3, ELF3 (Homo sapiens, UniProt P78545 1-371).
T3 sequence: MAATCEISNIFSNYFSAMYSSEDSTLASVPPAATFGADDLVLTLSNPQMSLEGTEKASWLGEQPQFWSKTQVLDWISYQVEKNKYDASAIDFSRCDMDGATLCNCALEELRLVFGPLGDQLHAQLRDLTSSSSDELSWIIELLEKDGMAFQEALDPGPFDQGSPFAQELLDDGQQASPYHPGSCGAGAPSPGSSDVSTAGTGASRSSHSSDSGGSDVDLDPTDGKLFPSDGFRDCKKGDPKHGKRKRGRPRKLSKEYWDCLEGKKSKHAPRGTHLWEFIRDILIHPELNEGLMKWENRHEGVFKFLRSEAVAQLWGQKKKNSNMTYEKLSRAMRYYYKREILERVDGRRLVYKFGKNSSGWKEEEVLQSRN
An outline of the steps:
as §1

Test [6] concerns the target ETV1 (Homo sapiens, UniProt P50549 1-477). The procedure, abridged:
as §1

For test [7], the target named is T4, ERF (Homo sapiens, UniProt P50548 1-548).
T4 sequence: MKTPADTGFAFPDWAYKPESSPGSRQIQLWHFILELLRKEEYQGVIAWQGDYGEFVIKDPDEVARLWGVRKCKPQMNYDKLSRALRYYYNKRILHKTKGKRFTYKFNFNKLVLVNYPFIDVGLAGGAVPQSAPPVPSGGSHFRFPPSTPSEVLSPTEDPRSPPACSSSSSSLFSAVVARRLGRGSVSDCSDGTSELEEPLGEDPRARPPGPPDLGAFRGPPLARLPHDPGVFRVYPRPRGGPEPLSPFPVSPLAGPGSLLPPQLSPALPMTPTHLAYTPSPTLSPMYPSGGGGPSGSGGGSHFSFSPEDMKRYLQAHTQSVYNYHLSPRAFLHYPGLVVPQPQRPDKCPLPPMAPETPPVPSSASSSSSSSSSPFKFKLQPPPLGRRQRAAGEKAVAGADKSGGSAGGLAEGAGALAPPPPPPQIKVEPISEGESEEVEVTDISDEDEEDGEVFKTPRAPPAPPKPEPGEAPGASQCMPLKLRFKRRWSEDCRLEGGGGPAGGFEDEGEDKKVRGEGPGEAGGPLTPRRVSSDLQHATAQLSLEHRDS
An outline of the steps: as §1

The target in test [8] is ETV6 (Homo sapiens, UniProt P41212 1-452). The procedure, abridged: as §1
Test [9] addresses T5, SPIC (Homo sapiens, UniProt Q8N5J4 1-248).
T5 sequence: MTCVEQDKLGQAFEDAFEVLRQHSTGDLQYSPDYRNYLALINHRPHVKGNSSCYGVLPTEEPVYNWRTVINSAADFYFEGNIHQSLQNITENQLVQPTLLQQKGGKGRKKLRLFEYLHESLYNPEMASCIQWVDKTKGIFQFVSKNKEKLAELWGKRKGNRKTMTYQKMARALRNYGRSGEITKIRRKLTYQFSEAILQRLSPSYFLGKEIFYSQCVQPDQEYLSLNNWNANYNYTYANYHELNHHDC
An outline of the steps: as §1

The target in test [10] is T6, SPDEF (Homo sapiens, UniProt O95238 1-335).
T6 sequence: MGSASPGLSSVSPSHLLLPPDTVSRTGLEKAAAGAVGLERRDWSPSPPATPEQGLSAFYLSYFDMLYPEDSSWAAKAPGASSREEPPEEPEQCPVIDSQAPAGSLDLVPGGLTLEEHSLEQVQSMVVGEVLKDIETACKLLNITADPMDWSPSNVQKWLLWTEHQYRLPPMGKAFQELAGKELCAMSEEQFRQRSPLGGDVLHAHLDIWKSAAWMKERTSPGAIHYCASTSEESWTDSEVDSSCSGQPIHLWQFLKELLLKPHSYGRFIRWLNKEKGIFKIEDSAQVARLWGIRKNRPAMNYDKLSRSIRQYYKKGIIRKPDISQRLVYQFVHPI
The procedure, abridged:
as §1

ETV5, sequence (P41161 whole entry): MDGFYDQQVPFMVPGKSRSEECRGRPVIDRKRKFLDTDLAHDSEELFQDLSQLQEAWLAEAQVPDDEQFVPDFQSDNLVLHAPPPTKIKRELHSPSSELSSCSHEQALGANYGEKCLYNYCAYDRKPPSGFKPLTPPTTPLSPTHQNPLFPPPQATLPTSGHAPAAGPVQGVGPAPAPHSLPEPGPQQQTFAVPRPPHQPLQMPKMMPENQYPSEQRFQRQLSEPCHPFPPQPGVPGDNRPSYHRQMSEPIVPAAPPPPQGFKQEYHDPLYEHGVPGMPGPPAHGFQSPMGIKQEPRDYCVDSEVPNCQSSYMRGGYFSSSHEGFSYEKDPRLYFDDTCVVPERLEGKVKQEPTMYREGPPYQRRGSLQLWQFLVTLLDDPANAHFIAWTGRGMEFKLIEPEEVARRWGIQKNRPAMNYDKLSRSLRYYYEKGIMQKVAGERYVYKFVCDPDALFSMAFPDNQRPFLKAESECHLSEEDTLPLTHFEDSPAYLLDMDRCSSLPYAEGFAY
ELF1, sequence (P32519 whole entry): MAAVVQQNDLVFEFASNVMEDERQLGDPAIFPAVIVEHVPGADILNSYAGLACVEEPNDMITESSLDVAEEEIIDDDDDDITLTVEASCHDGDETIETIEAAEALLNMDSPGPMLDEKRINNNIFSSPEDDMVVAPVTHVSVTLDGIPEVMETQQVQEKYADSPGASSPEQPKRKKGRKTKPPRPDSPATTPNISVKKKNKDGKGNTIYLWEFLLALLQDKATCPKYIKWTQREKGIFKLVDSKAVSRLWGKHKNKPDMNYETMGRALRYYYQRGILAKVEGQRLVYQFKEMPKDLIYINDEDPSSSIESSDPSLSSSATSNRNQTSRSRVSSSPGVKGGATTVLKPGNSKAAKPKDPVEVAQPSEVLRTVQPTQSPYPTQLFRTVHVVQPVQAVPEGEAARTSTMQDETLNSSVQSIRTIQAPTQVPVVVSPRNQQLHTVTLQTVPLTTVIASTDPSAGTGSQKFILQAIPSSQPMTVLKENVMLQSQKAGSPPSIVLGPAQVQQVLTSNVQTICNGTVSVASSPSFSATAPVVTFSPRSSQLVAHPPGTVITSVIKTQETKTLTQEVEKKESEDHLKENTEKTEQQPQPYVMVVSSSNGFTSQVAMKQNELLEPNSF
ETV1, sequence (P50549 whole entry): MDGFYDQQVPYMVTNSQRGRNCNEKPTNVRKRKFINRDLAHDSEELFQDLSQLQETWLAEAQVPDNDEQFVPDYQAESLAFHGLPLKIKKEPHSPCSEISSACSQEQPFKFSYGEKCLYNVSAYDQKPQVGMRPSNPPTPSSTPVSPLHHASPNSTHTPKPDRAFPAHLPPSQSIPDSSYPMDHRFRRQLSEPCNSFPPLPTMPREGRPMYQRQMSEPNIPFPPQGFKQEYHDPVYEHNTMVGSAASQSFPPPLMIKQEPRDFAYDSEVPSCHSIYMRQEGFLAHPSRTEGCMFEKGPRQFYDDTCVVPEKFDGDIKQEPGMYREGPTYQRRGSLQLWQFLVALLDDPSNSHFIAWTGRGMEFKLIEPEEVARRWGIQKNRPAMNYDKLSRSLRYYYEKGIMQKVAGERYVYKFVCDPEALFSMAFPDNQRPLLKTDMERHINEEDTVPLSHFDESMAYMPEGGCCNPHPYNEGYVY
ETV6, sequence (P41212 whole entry): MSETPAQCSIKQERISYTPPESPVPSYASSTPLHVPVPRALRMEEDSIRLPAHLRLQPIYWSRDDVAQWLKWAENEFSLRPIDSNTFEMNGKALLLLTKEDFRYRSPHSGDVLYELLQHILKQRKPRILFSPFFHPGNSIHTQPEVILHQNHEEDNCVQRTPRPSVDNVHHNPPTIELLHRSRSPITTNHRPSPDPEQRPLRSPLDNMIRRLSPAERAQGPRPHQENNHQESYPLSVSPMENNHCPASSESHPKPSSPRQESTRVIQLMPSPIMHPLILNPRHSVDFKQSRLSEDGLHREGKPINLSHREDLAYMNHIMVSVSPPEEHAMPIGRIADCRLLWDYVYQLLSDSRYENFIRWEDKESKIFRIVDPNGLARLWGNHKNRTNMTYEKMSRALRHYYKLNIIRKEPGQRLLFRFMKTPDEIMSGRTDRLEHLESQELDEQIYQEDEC

Turning to CATAGC, the binding signal in [1] was 1.02 fold enrichment (6-mer frequency, TF over GST control); in test [2], 1.02 fold enrichment (6-mer frequency, TF over GST control); in test [3], 1.01 fold enrichment (6-mer frequency, TF over GST control); in [4], 1.01 fold enrichment (6-mer frequency, TF over GST control); in [5], 1.1 fold enrichment (6-mer frequency, TF over GST control); in test [6], 1.02 fold enrichment (6-mer frequency, TF over GST control). In addition, the binding signal in test [7] is 1.07 fold enrichment (6-mer frequency, TF over GST control); in test [8], 1.02 fold enrichment (6-mer frequency, TF over GST control).
For CTGTAG, the binding signal in test [1] is 1.03 fold enrichment (6-mer frequency, TF over GST control); in test [4], 1.02 fold enrichment (6-mer frequency, TF over GST control); in [9], 1.08 fold enrichment (6-mer frequency, TF over GST control); in test [7], 1.02 fold enrichment (6-mer frequency, TF over GST control); in test [10], 1.03 fold enrichment (6-mer frequency, TF over GST control).
